# Results as given in PubChem BioAssay (NCATS).
# Inconclusive results are not listed. A call without a number means that no potency is given here. The source made the active and inactive calls. Unless noted, calls follow the shape of the dose curve; as a rule, active = well fitted curve in the direction sought with a large enough effect; inconclusive = small, poorly fitted or top-dose-only effect, or another doubt; inactive = no such curve, though single readings can be large; an effect the other way counts as inactive or inconclusive.
# Key:
# [1] = target: Voltage-gated inwardly rectifying potassium channel KCNH2 (Homo sapiens) (UniProt Q12809); assay: qHTS Assay for Small Molecule Inhibitors of the Human hERG Channel Activity (AID 588834); details: U2OS BacMam hERG, FluxOR thallium flux fluorescence; series mostly up to 46.1 µM;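 also: lower thallium flux fluorescence means stronger hERG block; nearly all actives have a fitted effect of over 50% in size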; also: potency is read from the fitted curve at half-maximal effect
# Voltage-gated inwardly rectifying potassium channel KCNH2 (Homo sapiens), sequence (Q12809 whole entry, looked up): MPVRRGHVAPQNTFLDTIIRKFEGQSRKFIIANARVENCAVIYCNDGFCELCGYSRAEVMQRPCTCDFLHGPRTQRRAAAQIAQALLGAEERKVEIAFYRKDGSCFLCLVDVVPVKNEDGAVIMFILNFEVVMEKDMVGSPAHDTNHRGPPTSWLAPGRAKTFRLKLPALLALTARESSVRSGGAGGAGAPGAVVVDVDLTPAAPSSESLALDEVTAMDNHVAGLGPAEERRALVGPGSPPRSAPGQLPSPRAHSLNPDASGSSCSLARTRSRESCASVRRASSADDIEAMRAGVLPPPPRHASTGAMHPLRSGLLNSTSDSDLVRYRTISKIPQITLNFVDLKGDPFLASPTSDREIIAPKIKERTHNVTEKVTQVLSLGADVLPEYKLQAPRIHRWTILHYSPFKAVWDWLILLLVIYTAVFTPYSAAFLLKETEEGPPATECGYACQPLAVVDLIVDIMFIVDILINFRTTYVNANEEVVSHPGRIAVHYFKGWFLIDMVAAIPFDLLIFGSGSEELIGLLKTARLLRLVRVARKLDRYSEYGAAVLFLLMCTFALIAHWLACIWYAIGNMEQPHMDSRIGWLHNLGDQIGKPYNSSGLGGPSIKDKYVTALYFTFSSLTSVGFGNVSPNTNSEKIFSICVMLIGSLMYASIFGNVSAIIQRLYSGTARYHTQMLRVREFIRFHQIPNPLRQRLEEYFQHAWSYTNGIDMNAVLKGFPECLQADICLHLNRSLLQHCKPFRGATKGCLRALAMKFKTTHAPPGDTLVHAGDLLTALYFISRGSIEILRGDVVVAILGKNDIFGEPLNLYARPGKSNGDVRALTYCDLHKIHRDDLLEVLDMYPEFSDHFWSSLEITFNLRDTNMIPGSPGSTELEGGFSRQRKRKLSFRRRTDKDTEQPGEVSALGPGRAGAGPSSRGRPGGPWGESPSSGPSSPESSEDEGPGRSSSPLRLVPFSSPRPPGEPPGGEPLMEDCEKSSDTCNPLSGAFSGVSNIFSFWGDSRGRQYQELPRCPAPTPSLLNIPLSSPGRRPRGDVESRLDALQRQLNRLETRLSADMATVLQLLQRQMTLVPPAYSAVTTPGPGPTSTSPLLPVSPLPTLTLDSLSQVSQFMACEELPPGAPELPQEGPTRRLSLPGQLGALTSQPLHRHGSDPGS
# Procedure, shortened: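 U2OS cells transduced with hERG via BacMam (MOI ~100), plated 2000/well, loaded with FluxOR thallium dye, compound ~10 min, then stimulation buffer; fluorescence decrease read kinetically; AC50 from Hill fits.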
# [2] = qHTS assay for small molecule antagonists of retinoid X receptor alpha signaling (AID 588546; active = well fitted inhibition curve with a large enough effect in the signal ratio, with a control signal flat, not every such curve was filed as active; the % refers to the signal ratio;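 also: cells stimulated with 9-cis-retinoic acid as agonist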); details: HEK293T RXRa-UAS-bla, beta-lactamase ratio, antagonist mode; measured here: W530 green channel, cytotoxicity proxy
# Procedure, shortened: (§1)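 Beta-lactamase reporter inhibition, read as CCF4 fluorescence ratio (ex 405, em 460/530 nm) after 2 h at RT. HEK293T UAS-bla cells, 2500/well, were stimulated with 9-cis-RA at 500 or 100 nM final alongside test compound for 18 h at 37 C.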
# [3] = target: Retinoic acid receptor RXR-alpha (Homo sapiens) (UniProt P19793); assay: as above; details: HEK293T RXRa-UAS-bla, beta-lactamase ratio, antagonist mode
# Retinoic acid receptor RXR-alpha (Homo sapiens), sequence (P19793 whole entry, looked up): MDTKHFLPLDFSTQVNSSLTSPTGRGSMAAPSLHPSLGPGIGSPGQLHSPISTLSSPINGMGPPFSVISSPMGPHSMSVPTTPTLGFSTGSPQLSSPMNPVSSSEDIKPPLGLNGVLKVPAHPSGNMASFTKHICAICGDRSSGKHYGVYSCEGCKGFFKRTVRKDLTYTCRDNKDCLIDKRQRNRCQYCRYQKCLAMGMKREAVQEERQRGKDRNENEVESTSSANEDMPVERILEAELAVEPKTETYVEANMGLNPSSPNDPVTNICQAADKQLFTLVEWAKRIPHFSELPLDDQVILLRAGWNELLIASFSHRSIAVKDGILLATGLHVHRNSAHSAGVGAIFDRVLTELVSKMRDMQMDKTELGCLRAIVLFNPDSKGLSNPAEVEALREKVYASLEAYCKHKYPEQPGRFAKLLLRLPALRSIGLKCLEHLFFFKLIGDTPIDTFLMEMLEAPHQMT
# Procedure, shortened: as §1
# [4] = target: Luciferin 4-monooxygenase (Photinus pyralis) (UniProt P08659); assay: Biochemical firefly luciferase enzyme assay for NPC (AID 624030);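 also: purified P. pyralis luciferase at 10 nM with luciferin and ATP substrate; nearly all actives have a fitted effect of over 70% in size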; details: purified P. pyralis luciferase, luminescence, 5 min; series mostly up to 58.6 µM
# Luciferin 4-monooxygenase (Photinus pyralis), sequence (P08659 whole entry, looked up): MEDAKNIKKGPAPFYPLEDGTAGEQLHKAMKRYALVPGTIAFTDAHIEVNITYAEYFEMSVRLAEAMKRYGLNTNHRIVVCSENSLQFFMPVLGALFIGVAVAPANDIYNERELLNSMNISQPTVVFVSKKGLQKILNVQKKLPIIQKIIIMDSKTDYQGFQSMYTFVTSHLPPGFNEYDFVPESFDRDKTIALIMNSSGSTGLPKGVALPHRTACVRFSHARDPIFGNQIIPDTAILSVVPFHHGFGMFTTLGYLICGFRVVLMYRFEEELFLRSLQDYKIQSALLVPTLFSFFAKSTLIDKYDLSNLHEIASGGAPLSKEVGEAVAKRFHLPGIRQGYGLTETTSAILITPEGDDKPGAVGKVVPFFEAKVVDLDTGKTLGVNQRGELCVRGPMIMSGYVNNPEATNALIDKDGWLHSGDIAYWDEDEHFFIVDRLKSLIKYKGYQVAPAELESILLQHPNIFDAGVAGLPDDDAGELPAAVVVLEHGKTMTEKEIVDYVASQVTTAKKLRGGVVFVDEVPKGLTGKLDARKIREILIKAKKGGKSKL
# Procedure, shortened: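 Counter-screen for direct inhibition of the luciferase enzyme by approved-drug library compounds, run at 10 nM enzyme in 50 mM Tris acetate (final). Luminescence was read within 5 min of enzyme-buffer addition and normalized to PTC124 versus DMSO (0%).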
# [5] = S16 Schwann cell viability assay (CellTiter-Glo assay) (AID 624031); details: S16 rat Schwann cells viability, 24 h; series mostly up to 57.5 µM; also: nearly all actives have a fitted effect of over 70% in size; also: potency is read from the fitted curve at half-maximal effect
# Procedure, shortened: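 Parental S16 cells, 24 h compound, 37 °C. ATP-luminescence viability; DMSO = 0% activity, empty wells as reference; curves classified by fit quality and efficacy.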
# [6] = S16 Schwann cell PMP22 intronic element firefly luciferase assay (AID 624032); details: S16 rat Schwann cells, PMP22 element FLuc, 24 h; series mostly up to 57.5 µM; also: nearly all actives have a fitted effect of over 30% in size
# Procedure, shortened: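 Rat S16 Schwann cells stably carrying a PMP22 intronic element-driven Fluc reporter were seeded overnight, then exposed to compounds for 24 h at 37 °C. Luminescence was normalized to PTC124 (positive control) and DMSO (0% activity).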
# [7] = S16 Schwann cell PMP22 intronic element beta-lactamase assay (AID 624044; calls by dose curve; also: nearly all actives have a fitted effect of over 15% in size); details: S16 rat Schwann cells, PMP22 element beta-lactamase FRET, 24 h; ratio activity, negative = inhibition: at 38.3 µM (top of the series) unless noted
# Procedure, shortened: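 Rat S16 Schwann cells with beta-Lac driven by a PMP22 intronic element, compound-treated 24 h at 37 °C. LiveBLAzer FRET B/G read: 460 nm normalized to potassium clavulanate vs DMSO; 535 nm FRET as viability; concentration-effect curves classified.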
smiles,measurement,setting,value
NC(N)=NCC1COC2(CCCCC2)O1 (stereo not drawn),Potency,[1],inactive
NCCN,max response,[2],-1.66%
same,max response,[3],-7.75% (inactive)
same,Potency,[4],inactive
same,Potency,[5],inactive
same,Potency,[6],inactive
same,"ratio activity, negative = inhibition",[7],-0.354% (inactive)
O=C1c2c(O)cccc2[C@H]([C@@H]2O[C@H](CO)[C@@H](O)[C@H](O)[C@H]2O)c2cc(CO)cc(O)c21,Potency,[1],inactive
CN1CCc2c(c3ccccc3n2Cc2ccccc2)C1,Potency,[1],5.01 µM (active)
same,Potency,[4],inactive
same,Potency,[5],inactive
same,Potency,[6],inactive
NC(=O)[C@@H]1CCCN1C(=O)[C@H](Cc1cnc[nH]1)NC(=O)[C@@H]1CCC(=O)N1,Potency,[1],inactive
same,Potency,[4],inactive
same,Potency,[5],inactive
CC(=O)c1ccc2c(c1)N(CCCN1CCN(CCO)CC1)c1ccccc1S2,Potency,[1],7.08 µM (active)
same,Potency,[4],inactive
same,Potency,[5],28.7 µM (active)
Cc1ncc(C[n+]2csc(CCO)c2C)c(N)n1,Potency,[1],inactive
same,Potency,[4],inactive
same,Potency,[5],inactive
C[C@H](O)CN(C)C,Potency,[1],inactive
same,Potency,[4],inactive
same,Potency,[5],inactive
same,Potency,[6],inactive
CC(C)Cc1ccc([C@@H](C)C(=O)NS(C)(=O)=O)cc1,Potency,[1],inactive
same,Potency,[4],inactive
same,Potency,[5],inactive
same,Potency,[6],inactive
NCC[C@H](O)C(=O)N[C@@H]1C[C@H](N)[C@@H](O[C@H]2O[C@H](CN)[C@@H](O)[C@H](O)[C@H]2O)[C@H](O)[C@H]1O[C@H]1O[C@H](CO)[C@@H](O)[C@H](N)[C@H]1O,Potency,[1],inactive
same,Potency,[4],inactive
same,Potency,[5],inactive
CC(C)[C@@H](N)C(=O)O,Potency,[1],inactive
same,Potency,[4],inactive
same,Potency,[5],inactive
same,Potency,[6],inactive
O=C(NNCS(=O)(=O)O)c1ccncc1,Potency,[1],inactive
same,Potency,[4],inactive
same,Potency,[5],inactive
same,Potency,[6],inactive
CC(=O)NCCCS(=O)(=O)O,Potency,[1],inactive
same,Potency,[4],inactive
same,Potency,[5],inactive
